This is a sample that favours compounds with a hit; in the whole collection about 18% have one here.
Six1-Eya2 inh: qHTS Assay for Inhibitors of the Six1/Eya2 Interaction | Homeobox protein SIX1 (Homo sapiens) + Protein phosphatase EYA2 (Homo sapiens), … | AlphaScreen GST-Six1/His-Eya2 binding, biochemical; active compounds read low | activity change, % (test concentration not listed) | hit rate 0.56% among 360,000 | AID 651725, 2012; in the data active = activity change below about -65%; inconclusive = mostly about -30% to -63%
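AlphaScreen with GST-Six1 and His-Eya2 (5X mix: 250 nM and 500 nM), glutathione donor and nickel acceptor beads; buffer 50 mM Tris pH 8.0, 300 mM NaCl, 1 mM TCEP; 1 h at 37 C in the dark.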
DT40 TDP1 no CPT: qHTS for Inhibitors of human tyrosyl-DNA phosphodiesterase 1 (TDP1): qHTS in cells in absence of CPT; DT40 Tdp1-/- hTDP1 cells, no CPT, ATP luminescence, 48 h; Potency, µM (series often up to 46.2 µM), without a hit: at the top dose activity change, negative = growth inhibition, actives largely listed as inhibitors; hit rate 15% among 420,000; also: potency is read from the fitted curve at half-maximal effect; nearly all actives have a fitted effect of over 55% in size
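DT40 Tdp1-/-;hTDP1 cells, no CPT (DMSO vehicle only), 400 cells/well; compounds pin-transferred; ≥48 hr, 37 °C; CellTiter-Glo 30 min RT dark, luminescence read.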
TDP1 inh: qHTS Assay for Inhibitors of Tyrosyl-DNA Phosphodiesterase (TDP1). hit rate 0.28% among 350,000. Potency, µM (top dose mostly 130 µM), for the others: at the top dose activity change, negative = inhibition, most hits filed as inhibitors. recombinant TDP1, AlphaScreen DNA substrate cleavage. Tyrosyl-DNA phosphodiesterase 1 (Homo sapiens), Q9NUW8; also: potency is read from the fitted curve at half-maximal effect; nearly all actives have a fitted effect of over 40% in size
Target sequence (Q9NUW8 whole entry, looked up): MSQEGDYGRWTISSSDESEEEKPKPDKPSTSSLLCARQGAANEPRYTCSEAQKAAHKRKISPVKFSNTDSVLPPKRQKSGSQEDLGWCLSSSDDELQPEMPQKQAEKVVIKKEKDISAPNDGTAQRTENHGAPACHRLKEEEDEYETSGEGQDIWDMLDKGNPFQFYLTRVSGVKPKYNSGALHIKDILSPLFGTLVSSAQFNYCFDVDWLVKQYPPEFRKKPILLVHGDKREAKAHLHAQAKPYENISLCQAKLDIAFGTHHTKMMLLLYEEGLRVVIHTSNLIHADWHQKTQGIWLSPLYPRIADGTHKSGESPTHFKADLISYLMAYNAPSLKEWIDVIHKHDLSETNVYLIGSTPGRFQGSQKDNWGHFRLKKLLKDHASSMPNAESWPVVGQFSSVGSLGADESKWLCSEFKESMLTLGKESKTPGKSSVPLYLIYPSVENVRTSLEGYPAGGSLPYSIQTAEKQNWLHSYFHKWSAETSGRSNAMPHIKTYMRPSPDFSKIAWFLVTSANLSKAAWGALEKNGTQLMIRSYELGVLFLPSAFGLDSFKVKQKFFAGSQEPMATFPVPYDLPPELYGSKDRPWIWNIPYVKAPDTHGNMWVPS
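Compounds were preincubated with Tdp1 (1 nM final) for 15 min at room temperature before substrate (15 nM final) started a 5 min reaction; beads (10 ug/ml final) were then added for 10 min before AlphaScreen detection.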
IL1B secr inh: qHTS for Inhibitors of Inflammasome Signaling: IL-1-beta AlphaLISA Primary Screen | THP-1 LPS/ATP IL-1B secretion, AlphaLISA, 16 h; active compounds read low | activity change, % at 57.5 µM | hit rate 4.7% among 360,000 | AID 743279, 2014; in the data active = activity change below about -50%; inconclusive = mostly about -30% to -49%
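THP-1 cells pretreated 1 hr with compounds (up to 57.5 uM final), then stimulated with LPS (250 ng/mL final) plus ATP (1.25 mM final); secreted IL-1B measured by AlphaLISA after 16 hr, decreased signal indicating inhibition.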
TDP1 cell CPT: qHTS for Inhibitors of human tyrosyl-DNA phosphodiesterase 1 (TDP1): qHTS in cells in presence of CPT; chicken DT40 Tdp1-/-;hTDP1 cells + 20 nM CPT, ATP luminescence, 48 h; Potency, µM (highest dose often 46.2 µM), for the others: at the top dose activity change, negative = growth inhibition, hits mostly inhibitors; hit rate 12% among 420,000; AID 686979, 2013; also: potency is read from the fitted curve at half-maximal effect; nearly all actives have a fitted effect of over 55% in size
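Chicken DT40 Tdp1-/- cells complemented with human TDP1, 400 cells/well, exposed to compounds plus 20 nM camptothecin for at least 48 h at 37 C; viability read as ATP content by CellTiter-Glo luminescence.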
CtBP-E1A blk: qHTS Assay for Inhibitors of the CtBP/E1A Interaction; CtBP / adenovirus E1A interaction (AlphaScreen); AlphaScreen GST-E1A/His-CtBP binding, 1536-well; active compounds read low; activity change, % (no concentration beside the values); hit rate 0.49% among 340,000; in the data active = activity change below about -65%; inconclusive = mostly about -30% to -63%
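GST-E1A and His-tagged CtBP (125 nM each as 5X stock) were preincubated with pin-transferred compound for 2 h at 37 °C in the dark, then glutathione donor and nickel acceptor beads were added for 1 h before AlphaScreen reading.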
* hit, by the source's call; ? = inconclusive; / = no result shown; [ ] = dose if it differs, or a comment. Unless noted, calls follow the shape of the dose curve; as a rule, active = well fitted curve in the direction sought with a large enough effect; inconclusive = small, poorly fitted or top-dose-only effect, or another doubt; inactive = no such curve, though single readings can be large; an effect the other way counts as inactive or inconclusive. % is scaled to controls: 0 for no effect and ±100 for the full control effect.

SMILES	Six1-Eya2 inh	DT40 TDP1 no CPT	TDP1 inh	IL1B secr inh	TDP1 cell CPT	CtBP-E1A blk
CCOC(=O)C1=C(C)N(CCCCCC(=O)O)C(=O)NC1c1ccc(Br)cc1 (stereo not given)	-5	-13%	/	18	-13%	6
COC(=O)CCC(=O)NC(=S)Nc1sc(C)c(C)c1C(N)=O	-5	0.15µM*	-1%	5	0.16µM*	17
CCCCc1c(-c2ccccc2OC)ncn1CCc1ccc(Cl)cc1	-16	21µM*	/	?	?	3
CCC1CCCCN1C(=O)CSc1nnc2nc(C)cc(C)n12 (stereo not given)	6	5%	/	-7	14%	-1
COC(=O)CC1Oc2ccc(C)cc2-n2cc(-c3ccc(C)cc3)nc21 (stereo not given)	/	13µM*	5%	/	16µM*	/
CCOC(=O)c1c(NC(=O)COC(=O)c2cc(OC)c(OC)cc2[N+](=O)[O-])sc(C)c1CC	39	15µM*	-2%	41	?	-23
CC1Cc2ccccc2N1C(=O)CSc1nc(-c2ccccc2)cs1 (stereo not given)	6	26µM*	1%	-21	?	/
Cc1noc(C)c1CCC(=O)NC1CCCN(Cc2ccc(Cl)cc2)C1 (stereo not given)	-5	-3%	2%	6	-20%	-21
Cc1ccc(S(=O)(=O)N2CCCCC2C)cc1[N+](=O)[O-] (stereo not given)	3	15µM*	3%	-7	12µM*	2
CCOC(=O)c1ccccc1NC(=O)COc1coc(CN2CCc3ccccc32)cc1=O	-28	?	2%	15	?	-20
Cc1ccc(OCCCCN2CCc3ccccc3C2)c(C)c1	9	?	/	?	?	-6
Cc1ccc(S(=O)(=O)N(C)Cc2ccc(C(=O)NN=C3C4CC5CC(C4)CC3C5)cc2)cc1	-7	-23%	-5%	14	2%	-3
CCCCCN1C(C(=O)c2ccccc2)=C(OC(=O)CC)c2ccccc2S1(=O)=O	/	5.2µM*	7%	/	4.6µM*	/
CC(=O)c1cccc(NC(=O)C2CC(=O)N(C3CCCC3)C2)c1 (stereo not given)	-8	-1%	1%	-1	10%	0
COc1cccc(NC(=O)CN(c2ccccc2OC)S(=O)(=O)c2cccs2)c1	-1	21µM*	0%[56.1 µM]	3	?	-6
COc1ccc(C(C)(NC(C)=O)c2nc(-c3cccc(C(F)(F)F)c3)cs2)cc1 (stereo not given)	-2	?	/	-10	?	2
CCC1CSC(Nc2ccc(C(=O)/C=C/c3ccc(OC)c(OC)c3)cc2)=N1 (stereo not given)	-28	13µM*	3%	-93*	?	2
Cc1ccc(Sc2ccc(NC(=O)CCl)cc2)cc1C	9	?	5%	-79*	23µM*	3
CCOc1ccc2nc(NS(=O)(=O)Cc3ccccc3)sc2c1	-6	4.6µM*	2%	36	3.3µM*	1
CCN1CCN(S(=O)(=O)c2ccc(Cl)c(C(=O)N(C)Cc3ccc(F)cc3)c2)CC1	6	?	-10%	-5	-30%	0
Cc1ccc(NC(=S)NC(=O)c2ccc(F)cc2)cc1S(=O)(=O)Nc1cccc(Cl)c1	-20	5.8µM*	-5%	?	5.2µM*	-14
CCOc1ccccc1NC(=O)CN(c1cc(C)cc(C)c1)S(=O)(=O)c1c(C)noc1C	3	-20%	5%	2	-3%	2

Screening results as filed in PubChem BioAssay.
